The panel holds about 83,000 compounds, 20% with a hit somewhere; the sample as a whole holds those more often.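 Compound tested at a single concentration for 48 hours in 96-well plates; a percent growth value below 10 was scored as active.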 Values without a mark were called inactive. Calls of active or inactive are those of the source.
Test system: SK-OV-3 ovarian
Assay: NCI-60 one-dose screen, 48 h (100 = growth as untreated, 0 = no growth, -100 = all killed)
Conditions: 10 µM

**Q.** O=S(=O)(Nc1ncccn1)c1ccc(-n2c(-c3ccccc3)nc(-c3ccccc3)c2-c2ccccc2)cc1 was tested. Which growth did it give?
**A.** 101%

**Q.** With COc1ccc(-c2cc(-c3cc(C(=O)c4ccccc4)n4ccc(C)cc34)nc(N)c2C#N)cc1 as the compound, how does the growth read?
**A.** 94.4%

**Q.** With N#Cc1ccc(NC(=O)CSc2ccc(-c3ccc(Br)cc3)nn2)cc1 as the compound, how does the growth read?
**A.** 86.1%

**Q.** With COc1cc2oc(-c3cccc(C(=O)Nc4ccc(Cl)cc4)c3)cc(=O)c2c(OCCNC(=O)CNC(=O)OC(C)(C)C)c1OC as the compound, how does the growth read?
**A.** 92.7%

**Q.** For CCCCOc1ccc(Nc2nc3ccccc3nc2Nc2ccc(OCCCC)cc2)cc1, which growth is on record?
**A.** 106%

**Q.** Which growth does the source give for COc1cc(NC(=O)CSc2nnc(-c3ccc4nc(-c5ccc(Cl)cc5)[nH]c4c3)o2)cc(OC)c1OC here?
**A.** 101%

**Q.** For O=C(NO)c1ccc(CNC(=O)[C@H]2Cc3c([nH]c4ccccc34)[C@H](c3ccc(Cl)cc3)N2)cc1, which growth is on record?
**A.** -12.7% (active)

**Q.** With N#Cc1c(NC(=O)c2ccc(C(F)(F)F)c(Cl)c2)sc2c1CCC(=O)C2 as the compound, how does the growth read?
**A.** -30.1% (active)

**Q.** With O=C(Cc1ccc2c(c1)CN(C1CCC(=O)NC1=O)C2=O)NCc1cccc2ccccc12 (configuration not stated) as the compound, how does the growth read?
**A.** -7.7% (active)

**Q.** O=C(NCCCCCCCCCC[P+](c1ccccc1)(c1ccccc1)c1ccccc1)c1ccc(-n2nc(-c3ccccc3O)nc2-c2ccccc2O)cc1 was tested. Which growth did it give?
**A.** -71.5% (active)

**Q.** How did the growth turn out when COc1ccc2[nH]c(=O)c(CSc3ccc(Nc4nccc(-c5ccc(Cl)cc5)n4)cc3)cc2c1 was run?
**A.** 119%

**Q.** With CCOC(=O)C1=C(N)N(c2ccccc2)C2=C(C(=O)CC(C)(C)C2)C1c1ccccc1OC (configuration not stated) as the compound, how does the growth read?
**A.** 98.2%

From PubChem BioAssay (NCI)
